Results as given in the supplement of paper PMC6411743.
± gives the standard deviation of the averaged measurements. Of roughly 6,200 targets only a part is listed; those with the largest changes were picked by preference.

Experiments:
Experiment in all cases: NP40-soluble protein abundance relative to vehicle (solubility fold change) (ratio); higher = more soluble protein in presence of AMP-PNP
[1] = tested on: A0A087WZ62
Procedure, shortened: (§1)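 Jurkat crude lysate prepared with a Dounce homogeniser was treated at eight concentrations spanning 0.1 to 10 mM, 10 min at room temperature then 3 min at 37 °C. Solubilisation with 0.8% NP40 and benzonase and ultracentrifugation preceded TMT labelling of the supernatant for LC-MS/MS. Fold change against the detergent-processed vehicle was determined per replicate from vsn-normalised intensities, across three independent experiments.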

[2] = target: T1, A0A087X0V5|P29728|P29728-2 (UniProt P29728)
T1 sequence (whole entry): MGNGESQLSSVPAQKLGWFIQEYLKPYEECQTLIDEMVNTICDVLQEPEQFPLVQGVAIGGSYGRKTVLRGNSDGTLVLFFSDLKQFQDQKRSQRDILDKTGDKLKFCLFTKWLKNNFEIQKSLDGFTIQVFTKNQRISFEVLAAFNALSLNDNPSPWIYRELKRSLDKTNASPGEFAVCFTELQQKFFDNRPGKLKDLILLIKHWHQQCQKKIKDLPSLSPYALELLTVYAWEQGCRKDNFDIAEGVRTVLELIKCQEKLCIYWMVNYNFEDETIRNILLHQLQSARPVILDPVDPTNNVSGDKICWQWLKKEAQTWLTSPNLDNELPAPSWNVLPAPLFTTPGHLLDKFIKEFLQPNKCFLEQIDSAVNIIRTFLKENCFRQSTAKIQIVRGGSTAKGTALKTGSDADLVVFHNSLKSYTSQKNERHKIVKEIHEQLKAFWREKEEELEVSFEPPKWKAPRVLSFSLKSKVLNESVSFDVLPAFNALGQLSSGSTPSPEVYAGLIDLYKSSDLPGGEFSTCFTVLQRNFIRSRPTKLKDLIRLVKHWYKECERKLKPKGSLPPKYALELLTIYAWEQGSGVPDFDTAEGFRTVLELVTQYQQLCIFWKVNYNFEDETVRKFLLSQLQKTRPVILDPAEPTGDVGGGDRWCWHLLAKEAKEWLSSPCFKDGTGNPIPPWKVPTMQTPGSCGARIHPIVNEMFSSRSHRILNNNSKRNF
Procedure, shortened: as §1

[3] = target: A0A087X1K6|H0YK05|Q9Y2Y9 (UniProt Q9Y2Y9)
Sequence of A0A087X1K6|H0YK05|Q9Y2Y9 (Q9Y2Y9 whole entry, one chain of several): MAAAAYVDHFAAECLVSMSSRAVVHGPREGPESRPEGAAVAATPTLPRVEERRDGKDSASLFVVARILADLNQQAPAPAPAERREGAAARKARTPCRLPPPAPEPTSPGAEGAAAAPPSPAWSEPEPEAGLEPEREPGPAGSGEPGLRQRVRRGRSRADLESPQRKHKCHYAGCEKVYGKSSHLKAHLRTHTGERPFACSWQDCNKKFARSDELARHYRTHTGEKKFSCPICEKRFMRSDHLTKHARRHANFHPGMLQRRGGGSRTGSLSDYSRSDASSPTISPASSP
Procedure, shortened: as §1

[4] = target: A0A087X1Z1|A0A0G2JPW5|A0A0G2JQX1|A0A0G2JSA7|Q96RT8|Q96RT8-2 (UniProt Q96RT8)
Sequence of A0A087X1Z1|A0A0G2JPW5|A0A0G2JQX1|A0A0G2JSA7|Q96RT8|Q96RT8-2 (Q96RT8 whole entry, one chain of several): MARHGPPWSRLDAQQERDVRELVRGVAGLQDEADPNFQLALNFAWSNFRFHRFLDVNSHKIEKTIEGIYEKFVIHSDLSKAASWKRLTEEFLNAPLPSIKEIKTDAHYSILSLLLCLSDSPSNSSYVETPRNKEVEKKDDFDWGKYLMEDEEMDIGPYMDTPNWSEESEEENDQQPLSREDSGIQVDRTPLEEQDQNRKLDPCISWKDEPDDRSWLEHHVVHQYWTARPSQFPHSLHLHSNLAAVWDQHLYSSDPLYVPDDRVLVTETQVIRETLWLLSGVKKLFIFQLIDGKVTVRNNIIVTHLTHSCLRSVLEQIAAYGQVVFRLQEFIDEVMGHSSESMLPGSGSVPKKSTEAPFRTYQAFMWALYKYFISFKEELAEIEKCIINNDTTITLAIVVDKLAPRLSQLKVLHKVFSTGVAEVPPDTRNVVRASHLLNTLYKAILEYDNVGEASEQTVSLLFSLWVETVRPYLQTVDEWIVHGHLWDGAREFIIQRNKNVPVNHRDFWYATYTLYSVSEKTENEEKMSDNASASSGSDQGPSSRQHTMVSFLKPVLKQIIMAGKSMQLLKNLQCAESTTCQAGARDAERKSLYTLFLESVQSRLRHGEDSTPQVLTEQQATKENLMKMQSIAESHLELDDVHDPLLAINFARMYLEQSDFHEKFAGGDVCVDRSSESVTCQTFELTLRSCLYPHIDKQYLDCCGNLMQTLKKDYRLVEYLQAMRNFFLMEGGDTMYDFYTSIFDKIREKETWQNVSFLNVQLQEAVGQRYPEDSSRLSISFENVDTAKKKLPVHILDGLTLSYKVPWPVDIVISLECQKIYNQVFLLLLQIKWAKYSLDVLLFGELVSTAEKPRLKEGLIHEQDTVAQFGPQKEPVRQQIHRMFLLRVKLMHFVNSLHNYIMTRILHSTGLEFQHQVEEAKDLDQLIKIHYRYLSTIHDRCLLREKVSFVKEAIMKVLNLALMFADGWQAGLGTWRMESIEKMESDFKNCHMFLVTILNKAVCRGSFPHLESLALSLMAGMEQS
Procedure, shortened: as §1

[5] = target: A0A096LP25|Q2M2I8|Q2M2I8-2 (UniProt Q2M2I8)
Sequence of A0A096LP25|Q2M2I8|Q2M2I8-2 (Q2M2I8 whole entry, looked up, one chain of several): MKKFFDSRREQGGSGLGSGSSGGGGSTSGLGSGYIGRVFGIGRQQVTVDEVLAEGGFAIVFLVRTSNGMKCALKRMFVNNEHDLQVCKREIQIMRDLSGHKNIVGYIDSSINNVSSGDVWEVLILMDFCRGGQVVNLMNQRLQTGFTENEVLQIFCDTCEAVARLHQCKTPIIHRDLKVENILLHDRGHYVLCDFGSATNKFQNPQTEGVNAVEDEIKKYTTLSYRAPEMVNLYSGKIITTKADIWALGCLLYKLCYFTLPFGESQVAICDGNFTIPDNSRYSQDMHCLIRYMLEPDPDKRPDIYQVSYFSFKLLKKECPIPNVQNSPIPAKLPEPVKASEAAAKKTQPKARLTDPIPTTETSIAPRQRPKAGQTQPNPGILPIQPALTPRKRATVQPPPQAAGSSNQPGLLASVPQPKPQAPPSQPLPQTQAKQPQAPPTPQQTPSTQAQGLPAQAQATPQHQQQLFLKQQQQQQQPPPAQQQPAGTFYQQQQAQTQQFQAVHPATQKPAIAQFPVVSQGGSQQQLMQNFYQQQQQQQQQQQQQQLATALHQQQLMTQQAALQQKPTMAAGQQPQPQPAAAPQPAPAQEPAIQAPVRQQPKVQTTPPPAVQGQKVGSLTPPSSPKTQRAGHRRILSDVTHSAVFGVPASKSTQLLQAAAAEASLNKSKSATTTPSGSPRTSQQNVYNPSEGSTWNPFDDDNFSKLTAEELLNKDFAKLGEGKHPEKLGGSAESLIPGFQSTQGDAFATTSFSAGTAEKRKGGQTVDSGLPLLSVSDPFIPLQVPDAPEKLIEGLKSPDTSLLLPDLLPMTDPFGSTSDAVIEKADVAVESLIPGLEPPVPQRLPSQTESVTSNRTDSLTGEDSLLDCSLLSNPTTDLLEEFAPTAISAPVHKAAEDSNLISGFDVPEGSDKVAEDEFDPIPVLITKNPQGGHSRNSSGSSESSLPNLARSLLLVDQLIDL
Procedure, shortened: as §1

## Nc1ncnc2c1ncn2[C@@H]1O[C@H](COP(=O)(O)OP(=O)(O)NP(=O)(O)O)[C@@H](O)[C@H]1O [adenylyl imidodiphosphate]
[1]; concentration: 6mM
  NP40-soluble protein abundance: 0.952 ± 0.014
[1]; concentration: 8mM
  NP40-soluble protein abundance: 0.946 ± 0.028
[1]; concentration: 10mM
  NP40-soluble protein abundance: 0.936 ± 0.017
[2]; concentration: 1mM
  NP40-soluble protein abundance: 1.13 ± 0.0059
[2]; concentration: 2mM
  NP40-soluble protein abundance: 1.07 ± 0.091
[2]; concentration: 4mM
  NP40-soluble protein abundance: 1.26 ± 0.049
[2]; concentration: 6mM
  NP40-soluble protein abundance: 1.24 ± 0.086
[2]; concentration: 8mM
  NP40-soluble protein abundance: 1.358 ± 0.011
[2]; concentration: 10mM
  NP40-soluble protein abundance: 1.29 ± 0.02
[3]; concentration: 1mM
  NP40-soluble protein abundance: 0.998 ± 0.029
[3]; concentration: 2mM
  NP40-soluble protein abundance: 0.998 ± 0.03
[3]; concentration: 4mM
  NP40-soluble protein abundance: 0.971 ± 0.024
[3]; concentration: 6mM
  NP40-soluble protein abundance: 1.01 ± 0.016
[3]; concentration: 8mM
  NP40-soluble protein abundance: 0.991 ± 0.03
[3]; concentration: 10mM
  NP40-soluble protein abundance: 0.996 ± 0.0047
[4]; concentration: 1mM
  NP40-soluble protein abundance: 0.946 ± 0.021
[4]; concentration: 2mM
  NP40-soluble protein abundance: 1 ± 0.057
[4]; concentration: 4mM
  NP40-soluble protein abundance: 0.951 ± 0.032
[4]; concentration: 6mM
  NP40-soluble protein abundance: 0.972 ± 0.029
[4]; concentration: 8mM
  NP40-soluble protein abundance: 0.962 ± 0.018
[4]; concentration: 10mM
  NP40-soluble protein abundance: 0.96 ± 0.016
[5]; concentration: 1mM
  NP40-soluble protein abundance: 1.07 ± 0.02
[5]; concentration: 2mM
  NP40-soluble protein abundance: 1.11 ± 0.041
[5]; concentration: 4mM
  NP40-soluble protein abundance: 1.11 ± 0.026
[5]; concentration: 6mM
  NP40-soluble protein abundance: 1.09 ± 0.024
[5]; concentration: 8mM
  NP40-soluble protein abundance: 1.08 ± 0.02
[5]; concentration: 10mM
  NP40-soluble protein abundance: 1.11 ± 0.012
